Laboratory results published in the supplement of paper PMC7411054.

Experiments:
Conditions in all cases: treatment time: 24 h
A549-ACTB-RAB5A = test: phenotypically active (imaging signature differs from DMSO and reproducible) at any of 0.3-9 uM (binary (1 = active, 0 = inactive)); higher = active
Procedure, shortened: (§1)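 Two criteria together defined phenotypic activity: deviation and reproducibility. Deviation meant ≥3 of 4 wells beyond the 95th percentile of Euclidean distances in solvent control wells, and reproducibility meant a median replicate Pearson correlation above the 95th percentile of non-replicates. Wells had been treated for 24 h at 0.3, 1, 3 or 9 µM in fifteen gene-edited A549, HepG2 and WPMY1 reporter lines before live imaging.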

A549-CANX-COX4 = test: as above
Procedure, shortened: as §1

A549-GM130-SQSTM1 [1] = test: as above
Procedure, shortened: as §1

A549-TP53BP1-CLTA = test: as above
Procedure, shortened: as §1

A549-TUBA1B-RELA [2] = test: as above
Procedure, shortened: as §1

HepG2-ACTB-RAB5A = test: as above
Procedure, shortened: as §1

HepG2-CANX-COX4 = test: as above
Procedure, shortened: as §1

HepG2-GM130-SQSTM1 = test: as above
Procedure, shortened: as §1

HepG2-TP53BP1-CLTA = test: as above
Procedure, shortened: as §1

HepG2-TUBA1B-RELA = test: as above
Procedure, shortened: as §1

WPMY1-ACTB-RAB5A = test: as above
Procedure, shortened: as §1

WPMY1-CANX-COX4 [3] = test: as above
Procedure, shortened: as §1

WPMY1-GM130-SQSTM1 [4] = test: as above
Procedure, shortened: as §1

WPMY1-TP53BP1-CLTA = test: as above
Procedure, shortened: as §1

WPMY1-TUBA1B-RELA = test: as above
Procedure, shortened: as §1

WPMY1-GM130-SQSTM1 [5] = test: lowest phenotypically active concentration; higher = less potent
Procedure, shortened: as §1

A549-TUBA1B-RELA [6] = test: as above
Procedure, shortened: as §1

WPMY1-CANX-COX4 [7] = test: as above
Procedure, shortened: as §1

A549-GM130-SQSTM1 [8] = test: as above
Procedure, shortened: as §1

| Structure (SMILES) | phenotypically active (A549-ACTB-RAB5A) | phenotypically active (A549-CANX-COX4) | phenotypically active (A549-GM130-SQSTM1 [1]) | phenotypically active (A549-TP53BP1-CLTA) | phenotypically active (A549-TUBA1B-RELA [2]) | phenotypically active (HepG2-ACTB-RAB5A) | phenotypically active (HepG2-CANX-COX4) | phenotypically active (HepG2-GM130-SQSTM1) | phenotypically active (HepG2-TP53BP1-CLTA) | phenotypically active (HepG2-TUBA1B-RELA) | phenotypically active (WPMY1-ACTB-RAB5A) | phenotypically active (WPMY1-CANX-COX4 [3]) | phenotypically active (WPMY1-GM130-SQSTM1 [4]) | phenotypically active (WPMY1-TP53BP1-CLTA) | phenotypically active (WPMY1-TUBA1B-RELA) | lowest phenotypically active concentration (WPMY1-GM130-SQSTM1 [5]) [µM] | lowest phenotypically active concentration (A549-TUBA1B-RELA [6]) [µM] | lowest phenotypically active concentration (WPMY1-CANX-COX4 [7]) [µM] | lowest phenotypically active concentration (A549-GM130-SQSTM1 [8]) [µM] |
| --- | --- | --- | --- | --- | --- | --- | --- | --- | --- | --- | --- | --- | --- | --- | --- | --- | --- | --- | --- |
| CC1=C(/C=C/C(C)=C/C=C/C(C)=C/C(=O)O)C(C)(C)CCC1 [isotretinoin] | 0 (inactive) | 0 (inactive) | 0 (inactive) | 0 (inactive) | 0 (inactive) | 0 (inactive) | 1 (active) | 0 (inactive) | 0 (inactive) | 0 (inactive) | 0 (inactive) | 0 (inactive) | 0 (inactive) | 1 (active) | 0 (inactive) | – | – | – | – |
| COc1ccc(CC2c3cc(OC)c(OC)cc3CC[N+]2(C)CCC(=O)OCCCCCOC(=O)CC[N+]2(C)CCc3cc(OC)c(OC)cc3C2Cc2ccc(OC)c(OC)c2)cc1OC (stereo not given) [Atracurium besilate] | 0 (inactive) | 0 (inactive) | 0 (inactive) | 0 (inactive) | 0 (inactive) | 0 (inactive) | 1 (active) | 1 (active) | 0 (inactive) | 0 (inactive) | 1 (active) | 0 (inactive) | 1 (active) | 0 (inactive) | 0 (inactive) | 9 | – | – | – |
| Nc1nnc(Sc2ncc([N+](=O)[O-])s2)s1 | 0 (inactive) | 0 (inactive) | 0 (inactive) | 0 (inactive) | 1 (active) | 0 (inactive) | 0 (inactive) | 0 (inactive) | 0 (inactive) | 0 (inactive) | 0 (inactive) | 0 (inactive) | 0 (inactive) | 0 (inactive) | 0 (inactive) | – | 9 | – | – |
| Clc1ccc(C(c2ccc(Cl)cc2)[n+]2ccn(CC(OCc3ccc(Cl)cc3Cl)c3ccc(Cl)cc3Cl)c2)cc1 (stereo not given) [Calmidazolium chloride] | 0 (inactive) | 0 (inactive) | 0 (inactive) | 0 (inactive) | 0 (inactive) | 1 (active) | 0 (inactive) | 0 (inactive) | 0 (inactive) | 1 (active) | 0 (inactive) | 1 (active) | 1 (active) | 0 (inactive) | 1 (active) | 3 | – | 3 | – |
| O=c1c(O)c(-c2ccc(O)cc2)oc2cc(O)cc(O)c12 [Kaempferol] | 0 (inactive) | 0 (inactive) | 1 (active) | 0 (inactive) | 0 (inactive) | 0 (inactive) | 0 (inactive) | 0 (inactive) | 0 (inactive) | 0 (inactive) | 0 (inactive) | 1 (active) | 1 (active) | 1 (active) | 0 (inactive) | 9 | – | 9 | 9 |
| COc1ccc(-n2c(SCCCN3C(=O)c4cccc5cccc(c45)C3=O)nnc2-c2ccncc2)cc1 | 0 (inactive) | 0 (inactive) | 1 (active) | 0 (inactive) | 1 (active) | 0 (inactive) | 0 (inactive) | 0 (inactive) | 0 (inactive) | 0 (inactive) | 0 (inactive) | 0 (inactive) | 0 (inactive) | 0 (inactive) | 0 (inactive) | – | 3 | – | 3 |
| C[C@H](NC(=O)[C@@H](O)c1cc(F)cc(F)c1)C(=O)N[C@@H]1C(=O)N(C)c2ccccc2-c2ccccc21 | 0 (inactive) | 0 (inactive) | 0 (inactive) | 0 (inactive) | 0 (inactive) | 0 (inactive) | 1 (active) | 0 (inactive) | 0 (inactive) | 0 (inactive) | 1 (active) | 1 (active) | 1 (active) | 0 (inactive) | 0 (inactive) | 3 | – | 1 | – |
| Cc1c(C)c2c(c(C)c1O)CC[C@@](C)(CCC[C@H](C)CCC[C@H](C)CCCC(C)C)O2 [Tocopherol (R,S)] | 0 (inactive) | 0 (inactive) | 0 (inactive) | 0 (inactive) | 0 (inactive) | 0 (inactive) | 1 (active) | 0 (inactive) | 0 (inactive) | 0 (inactive) | 0 (inactive) | 0 (inactive) | 0 (inactive) | 0 (inactive) | 0 (inactive) | – | – | – | – |
| CC(C)[C@@H](C)/C=C/[C@@H](C)[C@H]1CC[C@H]2C3=CC=C4C[C@@H](O)CC[C@]4(C)[C@H]3CC[C@]12C [Ergosterine] | 0 (inactive) | 0 (inactive) | 1 (active) | 0 (inactive) | 1 (active) | 0 (inactive) | 0 (inactive) | 1 (active) | 0 (inactive) | 0 (inactive) | 0 (inactive) | 0 (inactive) | 0 (inactive) | 0 (inactive) | 0 (inactive) | – | 9 | – | 9 |
| O=C(/C=C/c1ccc(O)cc1)c1ccc(O)cc1O [Isoliquiritigenin] | 0 (inactive) | 0 (inactive) | 0 (inactive) | 0 (inactive) | 1 (active) | 0 (inactive) | 0 (inactive) | 1 (active) | 0 (inactive) | 0 (inactive) | 0 (inactive) | 1 (active) | 0 (inactive) | 1 (active) | 0 (inactive) | – | 9 | 9 | – |
| c1ccc(-c2n[nH]cc2-c2ccnc3ccccc23)nc1 | 0 (inactive) | 0 (inactive) | 0 (inactive) | 0 (inactive) | 1 (active) | 0 (inactive) | 1 (active) | 1 (active) | 1 (active) | 0 (inactive) | 1 (active) | 1 (active) | 0 (inactive) | 0 (inactive) | 0 (inactive) | – | 9 | 9 | – |
| CC1(C)CCC(C)(C)c2cc(C(O)C(=O)Nc3ccc(C(=O)O)cc3F)ccc21 (stereo not given) | 0 (inactive) | 0 (inactive) | 0 (inactive) | 0 (inactive) | 0 (inactive) | 0 (inactive) | 1 (active) | 0 (inactive) | 0 (inactive) | 0 (inactive) | 0 (inactive) | 0 (inactive) | 0 (inactive) | 0 (inactive) | 0 (inactive) | – | – | – | – |
| O=c1cc(N2CCOCC2)oc2c1ccc1ccccc12 | 0 (inactive) | 0 (inactive) | 1 (active) | 0 (inactive) | 0 (inactive) | 0 (inactive) | 0 (inactive) | 0 (inactive) | 0 (inactive) | 0 (inactive) | 0 (inactive) | 0 (inactive) | 0 (inactive) | 0 (inactive) | 1 (active) | – | – | – | 3 |
| Cc1cc(C)c(C)c(S(=O)(=O)Nc2ccc(N3CC[C@H](C(=O)O)C3)c3ccccc23)c1C | 0 (inactive) | 0 (inactive) | 1 (active) | 0 (inactive) | 0 (inactive) | 0 (inactive) | 0 (inactive) | 1 (active) | 0 (inactive) | 0 (inactive) | 0 (inactive) | 0 (inactive) | 1 (active) | 0 (inactive) | 0 (inactive) | 1 | – | – | 9 |
| CCOc1ccc2nc(S(N)(=O)=O)sc2c1 [ethoxzolamide] | 0 (inactive) | 0 (inactive) | 0 (inactive) | 0 (inactive) | 0 (inactive) | 0 (inactive) | 0 (inactive) | 1 (active) | 0 (inactive) | 0 (inactive) | 0 (inactive) | 0 (inactive) | 0 (inactive) | 0 (inactive) | 0 (inactive) | – | – | – | – |
